Among all 5,500 compounds or so, about 2,000 (36%) were called active. About 18% were inconclusive and are not listed. Rule as the data show it: active = normalized growth mostly below about 0.91 (no sharp cut-off); inconclusive = no clear call, values can overlap the other calls; inactive = mostly above about 0.92. The list shows a part of the results.
Test: chemical genetic growth profiling, strain panel (AID 1159580);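 also: tested at 20 µM; growth read once vehicle control cultures reached saturation at 30 °C; 1 = growth at the plate median or of vehicle wells; lower values mean less growth of the strain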
Conditions: growth OD

Measured: normalized growth

C=C1C2CCC3(C)C(c4ccoc4)OC(=O)CC13OC1CC(OC(C)=O)C(C)(C)C(CC(=O)OC)C12C (configuration not stated)
active: S. cerevisiae deletion strains, locus YKL068W, stronger effect = lower value 1.17 [resistant] | S. cerevisiae deletion strains, locus YKL085W, strain MDH1 (second series), stronger effect = lower value 1.08 [resistant] | S. cerevisiae deletion strains, locus YKL085W, strain MDH1, stronger effect = lower value 1.08 [resistant]
inactive: S. cerevisiae deletion strains, locus YAL021C, strain ccr4, stronger effect = lower value 1.02 | S. cerevisiae deletion strains, locus YAL026C, strain drs2, stronger effect = lower value 1.01 | S. cerevisiae deletion strains, locus YAL030W, strain snc1, stronger effect = lower value 1 | S. cerevisiae deletion strains, locus YBL061C, strain skt5, stronger effect = lower value 0.993 | S. cerevisiae deletion strains, locus YBR009C, strain hhf1, stronger effect = lower value 1 | S. cerevisiae deletion strains, locus YBR021W, strain FUR4, stronger effect = lower value 1 | S. cerevisiae deletion strains, locus YBR023C, strain chs3, stronger effect = lower value 1 | S. cerevisiae deletion strains, locus YBR171W, strain sec66, stronger effect = lower value 1.01 | S. cerevisiae deletion strains, locus YBR229C, strain ROT2, stronger effect = lower value 1 | S. cerevisiae deletion strains, locus YBR231C, strain swc5, stronger effect = lower value 1.02 | S. cerevisiae deletion strains, locus YBR279W, strain paf1, stronger effect = lower value 1.01 | S. cerevisiae deletion strains, locus YCL011C, strain gbp2, stronger effect = lower value 1 | S. cerevisiae deletion strains, locus YCL016C, strain dcc1, stronger effect = lower value 1 | S. cerevisiae deletion strains, locus YCL029C, strain bik1, stronger effect = lower value 0.995 | S. cerevisiae deletion strains, locus YCL061C, strain MRC1, stronger effect = lower value 1.01 | S. cerevisiae deletion strains, locus YCL069W, strain vba3, stronger effect = lower value 1 | S. cerevisiae deletion strains, locus YCR088W, strain abp1, stronger effect = lower value 1.01 | S. cerevisiae deletion strains, locus YDL005C, strain med2, stronger effect = lower value 0.985 | S. cerevisiae deletion strains, locus YDL035C, strain GPR1, stronger effect = lower value 0.993 | S. cerevisiae deletion strains, locus YDL040C, strain nat1, stronger effect = lower value 1.01 | S. cerevisiae deletion strains, locus YDL074C, strain BRE1, stronger effect = lower value 1.02 | S. cerevisiae deletion strains, locus YDL101C, strain DUN1, stronger effect = lower value 1 | S. cerevisiae deletion strains, locus YDL185W, strain tfp1, stronger effect = lower value 0.999 | S. cerevisiae deletion strains, locus YDL192W, strain arf1, stronger effect = lower value 0.985 | S. cerevisiae deletion strains, locus YDR001C, strain nth1, stronger effect = lower value 1.01 | S. cerevisiae deletion strains, locus YDR069C, strain doa4, stronger effect = lower value 1.01 | S. cerevisiae deletion strains, locus YDR101C, strain arx1, stronger effect = lower value 1.05 | S. cerevisiae deletion strains, locus YDR137W, strain rgp1, stronger effect = lower value 0.899 | S. cerevisiae deletion strains, locus YDR159W, strain sac3, stronger effect = lower value 1.03 | S. cerevisiae deletion strains, locus YDR162C, strain NBP2, stronger effect = lower value 0.991 | S. cerevisiae deletion strains, locus YDR195W, strain ref2 1 | S. cerevisiae deletion strains, locus YDR297W, strain sur2, stronger effect = lower value 1.02 | S. cerevisiae deletion strains, locus YDR318W, strain mcm21, stronger effect = lower value 0.992 | S. cerevisiae deletion strains, locus YDR334W, strain swr1, stronger effect = lower value 1.03 | S. cerevisiae deletion strains, locus YDR335W, strain msn5, stronger effect = lower value 1 | S. cerevisiae deletion strains, locus YDR388W, stronger effect = lower value 1 | S. cerevisiae deletion strains, locus YDR392W, strain spt3, stronger effect = lower value 1.01 | S. cerevisiae deletion strains, locus YDR502C, strain sam2, stronger effect = lower value 0.994 | S. cerevisiae deletion strains, locus YEL003W, strain gim4, stronger effect = lower value 1.01 | S. cerevisiae deletion strains, locus YEL037C, strain rad23, stronger effect = lower value 1.02 | S. cerevisiae deletion strains, locus YEL061C, strain CIN8 (second series), stronger effect = lower value 1.01 | S. cerevisiae deletion strains, locus YEL061C, strain CIN8, stronger effect = lower value 1 | S. cerevisiae deletion strains, locus YER015W, strain faa2, stronger effect = lower value 1.01 | S. cerevisiae deletion strains, locus YER016W, strain bim1, stronger effect = lower value 1.01 | S. cerevisiae deletion strains, locus YER110C, stronger effect = lower value 0.99 | S. cerevisiae deletion strains, locus YER111C, strain swi4, stronger effect = lower value 0.988 | S. cerevisiae deletion strains, locus YER155C, strain BEM2 (second series), stronger effect = lower value 1.02 | S. cerevisiae deletion strains, locus YER155C, strain BEM2, stronger effect = lower value 1.01 | S. cerevisiae deletion strains, locus YER167W, strain BCK2, stronger effect = lower value 1.01 | S. cerevisiae deletion strains, locus YFR010W, strain ubp6, stronger effect = lower value 1.01 | S. cerevisiae deletion strains, locus YGL078C, strain dbp3, stronger effect = lower value 1.01 | S. cerevisiae deletion strains, locus YGL086W, strain mad1, stronger effect = lower value 0.998 | S. cerevisiae deletion strains, locus YGL167C, strain pmr1, stronger effect = lower value 1.01 | S. cerevisiae deletion strains, locus YGL173C, strain kem1, stronger effect = lower value 0.998 | S. cerevisiae deletion strains, locus YGL227W, strain vid30, stronger effect = lower value 1 | S. cerevisiae deletion strains, locus YGL240W, strain doc1, stronger effect = lower value 0.991 | S. cerevisiae deletion strains, locus YGL248W, strain PDE1, stronger effect = lower value 0.993 | S. cerevisiae deletion strains, locus YGL253W, strain hxk2, stronger effect = lower value 0.981 | S. cerevisiae deletion strains, locus YGR135W, strain pre9, stronger effect = lower value 0.983 | S. cerevisiae deletion strains, locus YGR252W, strain gcn5, stronger effect = lower value 0.923 | S. cerevisiae deletion strains, locus YHR013C, strain ard1, stronger effect = lower value 1.01 | S. cerevisiae deletion strains, locus YHR027C, strain rpn1, stronger effect = lower value 1.02 | S. cerevisiae deletion strains, locus YHR030C, strain SLT2, stronger effect = lower value 1.01 | S. cerevisiae deletion strains, locus YHR079C, strain IRE1 (second series), stronger effect = lower value 1 | S. cerevisiae deletion strains, locus YHR094C, strain hxt1, stronger effect = lower value 0.999 | S. cerevisiae deletion strains, locus YHR129C, strain ARP1, stronger effect = lower value 1.01 | S. cerevisiae deletion strains, locus YHR142W, strain chs7, stronger effect = lower value 0.99 | S. cerevisiae deletion strains, locus YHR200W, strain rpn10, stronger effect = lower value 1 | S. cerevisiae deletion strains, locus YIL066C, strain RNR3, stronger effect = lower value 1.01 | S. cerevisiae deletion strains, locus YIL073C, strain SPO22, stronger effect = lower value 0.973 | S. cerevisiae deletion strains, locus YIL125W, strain kgd1, stronger effect = lower value 0.998 | S. cerevisiae deletion strains, locus YIR030C, strain dcg1, stronger effect = lower value 0.998 | S. cerevisiae deletion strains, locus YJL092W, strain hpr5, stronger effect = lower value 1.02 | S. cerevisiae deletion strains, locus YJL095W, strain BCK1 (second series), stronger effect = lower value 1.02 | S. cerevisiae deletion strains, locus YJL095W, strain BCK1, stronger effect = lower value 1.01 | S. cerevisiae deletion strains, locus YJL115W, strain asf1, stronger effect = lower value 1.01 | S. cerevisiae deletion strains, locus YJL129C, strain trk1, stronger effect = lower value 0.969 | S. cerevisiae deletion strains, locus YJL134W, strain LCB3, stronger effect = lower value 1.01 | S. cerevisiae deletion strains, locus YJL154C, strain vps35, stronger effect = lower value 1.03 | S. cerevisiae deletion strains, locus YJL164C, strain tpk1, stronger effect = lower value 0.997 | S. cerevisiae deletion strains, locus YJL166W, strain qcr8, stronger effect = lower value 1.02 | S. cerevisiae deletion strains, locus YJL168C, strain set2, stronger effect = lower value 0.998 | S. cerevisiae deletion strains, locus YJL187C, strain SWE1 (second series), stronger effect = lower value 1 | S. cerevisiae deletion strains, locus YJR043C, strain POL32, stronger effect = lower value 1.02 | S. cerevisiae deletion strains, locus YKL160W, strain elf1, stronger effect = lower value 1.01 | S. cerevisiae deletion strains, locus YKR001C, strain vps1, stronger effect = lower value 1.02 | S. cerevisiae deletion strains, locus YKR026C, strain gcn3, stronger effect = lower value 1 | S. cerevisiae deletion strains, locus YKR091W, strain srl3, stronger effect = lower value 1 | S. cerevisiae deletion strains, locus YLL001W, strain dnm1, stronger effect = lower value 1.01 | S. cerevisiae deletion strains, locus YLL026W, stronger effect = lower value 1 | S. cerevisiae deletion strains, locus YLL041C, strain sdh2, stronger effect = lower value 1 | S. cerevisiae deletion strains, locus YLR027C, strain aat2, stronger effect = lower value 0.991 | S. cerevisiae deletion strains, locus YLR039C, strain RIC1, stronger effect = lower value 0.988 | S. cerevisiae deletion strains, locus YLR058C, strain SHM2, stronger effect = lower value 1 | S. cerevisiae deletion strains, locus YLR102C, strain apc9, stronger effect = lower value 1.01 | S. cerevisiae deletion strains, locus YLR221C, strain rsa3, stronger effect = lower value 0.995 | S. cerevisiae deletion strains, locus YLR258W, strain gsy2, stronger effect = lower value 0.994 | S. cerevisiae deletion strains, locus YLR262C, strain YPT6 (second series), stronger effect = lower value 0.972 | S. cerevisiae deletion strains, locus YLR262C, strain YPT6, stronger effect = lower value 0.933 | S. cerevisiae deletion strains, locus YLR268W, strain sec22, stronger effect = lower value 0.984 | S. cerevisiae deletion strains, locus YLR320W, strain mms22, stronger effect = lower value 1.01 | S. cerevisiae deletion strains, locus YLR342W, strain FKS1, stronger effect = lower value 0.992 | S. cerevisiae deletion strains, locus YLR357W, strain rsc2, stronger effect = lower value 1.02 | S. cerevisiae deletion strains, locus YLR370C, strain arc18, stronger effect = lower value 0.998 | S. cerevisiae deletion strains, locus YLR371W, strain rom2, stronger effect = lower value 1.01 | S. cerevisiae deletion strains, locus YLR384C, strain iki3, stronger effect = lower value 1.01 | S. cerevisiae deletion strains, locus YLR418C, strain cdc73, stronger effect = lower value 0.983 | S. cerevisiae deletion strains, locus YML016C, strain PPZ1, stronger effect = lower value 1.03 | S. cerevisiae deletion strains, locus YML032C, strain rad52, stronger effect = lower value 0.999 | S. cerevisiae deletion strains, locus YML120C, strain ndi1, stronger effect = lower value 1.01 | S. cerevisiae deletion strains, locus YML124C, strain tub3, stronger effect = lower value 0.993 | S. cerevisiae deletion strains, locus YMR058W, strain fet3, stronger effect = lower value 1.02 | S. cerevisiae deletion strains, locus YMR078C, strain ctf18, stronger effect = lower value 0.988 | S. cerevisiae deletion strains, locus YMR125W, strain sto1, stronger effect = lower value 1.01 | S. cerevisiae deletion strains, locus YMR129W, stronger effect = lower value 1 | S. cerevisiae deletion strains, locus YMR205C, strain PFK2, stronger effect = lower value 0.97 | S. cerevisiae deletion strains, locus YMR223W, strain ubp8, stronger effect = lower value 0.991 | S. cerevisiae deletion strains, locus YMR231W, strain pep5, stronger effect = lower value 1 | S. cerevisiae deletion strains, locus YMR307W, strain GAS1, stronger effect = lower value 1.03 | S. cerevisiae deletion strains, locus YNL067W, strain RPL9B, stronger effect = lower value 0.998 | S. cerevisiae deletion strains, locus YNL071W, strain lat1, stronger effect = lower value 1.01 | S. cerevisiae deletion strains, locus YNL153C, strain GIM3, stronger effect = lower value 1.02 | S. cerevisiae deletion strains, locus YNL209W, strain ssb2, stronger effect = lower value 1.02 | S. cerevisiae deletion strains, locus YNL233W, strain BNI4, stronger effect = lower value 1 | S. cerevisiae deletion strains, locus YNL248C, strain rpa49, stronger effect = lower value 1.02 | S. cerevisiae deletion strains, locus YNL250W, strain rad50, stronger effect = lower value 0.982 | S. cerevisiae deletion strains, locus YNL271C, strain bni1, stronger effect = lower value 1 | S. cerevisiae deletion strains, locus YNL298W, strain CLA4, stronger effect = lower value 0.997 | S. cerevisiae deletion strains, locus YNL307C, strain MCK1, stronger effect = lower value 0.999 | S. cerevisiae deletion strains, locus YNL322C, strain KRE1 (second series), stronger effect = lower value 1.02 | S. cerevisiae deletion strains, locus YNR049C, strain mso1, stronger effect = lower value 1.02 | S. cerevisiae deletion strains, locus YNR052C, strain pop2, stronger effect = lower value 1.01 | S. cerevisiae deletion strains, locus YOL006C, strain TOP1, stronger effect = lower value 0.984 | S. cerevisiae deletion strains, locus YOL012C, strain htz1 1.69 | S. cerevisiae deletion strains, locus YOL147C, strain pex11, stronger effect = lower value 0.999 | S. cerevisiae deletion strains, locus YOR001W, strain rrp6, stronger effect = lower value 1.03 | S. cerevisiae deletion strains, locus YOR061W, strain CKA2, stronger effect = lower value 1.01 | S. cerevisiae deletion strains, locus YOR069W, strain VPS5, stronger effect = lower value 1.01 | S. cerevisiae deletion strains, locus YOR070C, strain gyp1, stronger effect = lower value 1.02 | S. cerevisiae deletion strains, locus YOR080W, strain dia2, stronger effect = lower value 1.01 | S. cerevisiae deletion strains, locus YOR083W, strain WHI5, stronger effect = lower value 1 | S. cerevisiae deletion strains, locus YOR106W, strain vam3, stronger effect = lower value 0.999 | S. cerevisiae deletion strains, locus YOR136W, strain idh2, stronger effect = lower value 0.989 | S. cerevisiae deletion strains, locus YOR144C, strain elg1, stronger effect = lower value 1 | S. cerevisiae deletion strains, locus YOR184W, strain ser1, stronger effect = lower value 1 | S. cerevisiae deletion strains, locus YOR265W, strain rbl2, stronger effect = lower value 1.01 | S. cerevisiae deletion strains, locus YOR270C, strain vph1, stronger effect = lower value 0.951 | S. cerevisiae deletion strains, locus YOR290C, strain snf2, stronger effect = lower value 0.996 | S. cerevisiae deletion strains, locus YOR316C, strain cot1, stronger effect = lower value 1.01 | S. cerevisiae deletion strains, locus YPL051W, strain arl3, stronger effect = lower value 1.01 | S. cerevisiae deletion strains, locus YPL078C, strain atp4, stronger effect = lower value 1 | S. cerevisiae deletion strains, locus YPL106C, strain sse1, stronger effect = lower value 0.989 | S. cerevisiae deletion strains, locus YPL240C, strain hsp82, stronger effect = lower value 1.02 | S. cerevisiae deletion strains, locus YPR119W, strain clb2, stronger effect = lower value 0.998 | S. cerevisiae deletion strains, locus YPR141C, strain kar3, stronger effect = lower value 1.01 | S. cerevisiae deletion strains, locus YPR163C, strain tif3, stronger effect = lower value 0.991 | S. cerevisiae deletion strains, locus YPR167C, strain met16, stronger effect = lower value 1 | S. cerevisiae deletion strains, strain wtn01, stronger effect = lower value 0.983 | S. cerevisiae strains, strain wild type, stronger effect = lower value 1.01

Reference: PubChem BioAssay AID1159580 (chemical genetic matrix, 2015)
